Compound activity from PubChem BioAssay.
A selection: hits, their analogues and other compounds. The true share with any hit is near 0.89%.
CIT2 TOR yeast – modulators of TOR pathway CIT2-GFP in S. cerevisiae; S. cerevisiae CIT2-GFP strain, flow cytometry, 3 h; 100 means same as DMSO wells; GFP response vs DMSO, % at 10 µM; 0.065% of 320,000 active; AID 2029;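 active means GFP response relative to DMSO above a set limit, near the screen mean plus 3 SD, cut at about 150% in these data; inconclusive means Fewer than 70 cells measured for a yeast strain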;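 further: ratio of well median GFP fluorescence to mean of DMSO wells on the plate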
LAP4 TOR yeast – yeast TOR pathway LAP4-GFP modulation; AID 2023; GFP response vs DMSO, % at 10 µM; 0.34% of 320,000 active; S. cerevisiae LAP4-GFP multiplex, flow cytometry GFP, 3 h; median GFP as percent of DMSO wells;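 active means GFP response vs DMSO above a set limit, about the screen mean plus 3 SD, cut at about 150% in these data; inconclusive means under 70 cell events counted for the yeast strain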
AGP1-GFP MLPCN – alters AGP1-GFP fluorescence in TOR pathway yeast screen; S. cerevisiae AGP1-GFP multiplex flow cytometry, 3 h; GFP as percent of DMSO wells; AID 2066; GFP response vs DMSO, % at 10 µM; 0.02% of 320,000 active;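 active means GFP response relative to DMSO above a set limit, near screen average plus 3 SD, cut at about 150% in these data; inconclusive means fewer than 70 cells counted for the yeast strain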;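 further: median GFP channel fluorescence of the gated AGP1 strain per well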
MEP2 TOR yeast – yeast TOR pathway MEP2-GFP modulation; S. cerevisiae MEP2-GFP strain, flow cytometry GFP, 3 h; 100% = DMSO control level; GFP response vs DMSO, % at 10 µM; 0.51% of 330,000 active;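 active means GFP response versus DMSO above a set limit, roughly screen mean plus 3 SD, cut at about 180% in these data; inconclusive means fewer than 70 cells counted for a yeast strain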;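 further: median GFP fluorescence of the barcode-gated MEP2-GFP cells per well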
RPL19A-GFP yeast – modulators of TOR pathway RPL19A-GFP in S. cerevisiae. S. cerevisiae RPL19A-GFP strain, flow cytometry, 3 h; stronger effect = lower value. percent response vs DMSO, % at 10 µM. 0.3% of 330,000 active. AID 2025;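 active means percent response vs DMSO below 50%; inconclusive means fewer than 70 events counted for the yeast strain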;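 further: median channel GFP fluorescence of the barcoded RPL19A-GFP strain; ratio of sample median GFP to plate DMSO average so 100% = DMSO; lower means less RPL19A-GFP as with rapamycin TOR inhibition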
* marks the source's active call; other numbers are inactive results; ? = inconclusive; . = no result shown; [ ] = remark or other dose.

SMILES	CIT2 TOR yeast	LAP4 TOR yeast	AGP1-GFP MLPCN	MEP2 TOR yeast	RPL19A-GFP yeast
CCCc1cc(NCC2CCCO2)n2c(nc3ccccc32)c1C#N (stereo not given)	?	124.6	.	537.3*[may fluoresce violet]	30.1*[may fluoresce violet]
O=S(=O)(c1ccc(F)cc1)N1CCN(CC2CC3C=CC2C3)CC1 (stereo not given)	?	90.0	20.3	207.3*[may fluoresce violet]	55.4
CC(C)OC(=O)CSc1nc2ncc(Cl)cc2[nH]1	92.7	106.4	95.4	106.9	99.7
N#Cc1c(-c2cccnc2)c2c([nH]c1=O)-c1ccccc1OC2	?	95.7	?	413.1*[may fluoresce violet]	41.6*[may fluoresce violet]
CCOC(=O)C(=O)Nc1cc([N+](=O)[O-])ccc1C	102.2	99.5	105.8	102.4	104.3
COc1cccc2cc(C(=O)N3CCN(C/C=C/c4ccccc4)CC3)c(=O)oc12	62.7	105.6	88.8	219.4*	81.4
Oc1ccc(-c2csc(-c3ccccc3)n2)cc1O	101.1	206.2*	87.6	97.2	90.4
O=C(CCC(=O)Nc1ccccc1)NCCO	97.4	101.5	98.8	102.1	100.0
CCCN1C(=O)c2cc(C(=O)Nc3ccc(OC)cc3OC)ccc2C1Nc1ccc(OC)cc1OC (stereo not given)	?	77.2	15.7	261.1*[may fluoresce violet]	75.6
Cc1ccc(CNC(=O)c2cn(C)c(=O)c3c2c2ccccc2n3C)o1	?	111.0	?	282.6*[may fluoresce violet]	45.8*[may fluoresce violet]
Nc1cccc2nc3ccccc3cc12	?	?	?	?	13.6*[may fluoresce violet]
CC(C)NC(=O)Cn1nnc(-c2cccc(NC(=O)c3ccccc3F)c2)n1	?	102.7	18.8	600.0*[may fluoresce violet]	44.9*[may fluoresce violet]
CN(C(=O)C1CCCO1)c1nnc(-c2ccncc2)s1 (stereo not given)	106.8	102.1	90.3	95.7	102.4
CCOC(=O)c1c2c(n(C)c1COC)C(=O)C(=O)c1ccc(Br)cc1-2	113.3	102.8	109.2	100.9	103.8
Cc1cc(Oc2ccccc2)nc(NCc2ccccc2)n1	91.4	99.0	98.8	103.9	95.3
CCOC(=O)C1=C(O)c2ccccc2C(=O)/C1=C\c1ccc(CC)cc1	88.4	126.4	99.2	108.7	94.5
COC(=O)c1ccc(/C=C2/SC(=S)N(CCC(=O)NCCCN3CCOCC3)C2=O)cc1	?	89.0	?	565.6*[may fluoresce violet]	58.3
CCC(C)(C)NC(=O)C(c1ccncc1)N(Cc1cccs1)C(=O)Cn1nnc2ccccc21 (stereo not given)	?	73.5	?	253.2*[may fluoresce violet]	31.4*[may fluoresce violet]
Cn1c(=O)cc(OCC(=O)NCc2cccnc2)c2ccccc21	91.5	77.7	108.6	93.8	97.8
CC(=O)OCC1=C(C(=O)O)N2C(=O)[C@@H](NC(=O)Cc3cccs3)[C@H]2SC1	?	112.7	?	328.7*[may fluoresce violet]	15.9*[may fluoresce violet]
CN(CC(=O)Nc1cccc(Cl)c1)S(=O)(=O)c1ccc2[nH]c(=O)oc2c1	100.4	104.7	105.4	102.3	98.9
CCOC(=O)N1CCC(NS(=O)(=O)c2ccc3c(c2)oc(=O)n3C)CC1	?	93.0	20.1	226.1*[may fluoresce violet]	63.8
Cc1ccc(C(=O)O)cc1S(=O)(=O)N1CCSCC1	?	105.0	?	306.2*[may fluoresce violet]	43.1*[may fluoresce violet]
CCC(C)NC(=O)C1CCN(S(=O)(=O)c2cccc3nonc23)CC1 (stereo not given)	103.9	102.4	106.2	112.5	100.3
Cc1ccc(/C=N\NC(=O)C2CN(S(=O)(=O)c3ccccc3)CCN2S(=O)(=O)c2ccccc2)cc1 (stereo not given)	?	69.2	?	204.1*[may fluoresce violet]	24.1*[may fluoresce violet]
SMILES	CIT2 TOR yeast	LAP4 TOR yeast	AGP1-GFP MLPCN	MEP2 TOR yeast	RPL19A-GFP yeast
O=C(O)c1ccc(-c2ccc(Cl)cc2Cl)o1	76.3	97.9	68.8	93.2	80.5
CCCCCCc1cc2cc(-c3nnc(-c4ccccc4OC)o3)c(=O)oc2cc1O	94.6	105.6	70.6	226.1*	87.7
CCOC(=O)N1CCN(CC(O)COC2CC(C)CC(C)(C)C2)CC1 (stereo not given)	98.1	110.0	109.2	105.5	102.2
CC(=O)Nc1ccc2c(c1)N(C(=O)CN(C)C)c1ccccc1CC2	107.5	111.3	109.1	110.7	105.1
CNc1nc(-c2ccc(Cl)cc2)cs1	100.4	103.7	86.8	101.3	94.4
COCCCNC(=S)Nc1cccc(SC)c1	?	62.0	?	243.0*[may fluoresce violet]	40.6*[may fluoresce violet]
COc1ccc2nc(C)cc(Nc3ccc(C(=O)O)cc3)c2c1	?	54.4	?	236.5*[may fluoresce violet]	60.9
CC(=O)NC1(C(F)(F)F)C(=O)Nc2c1c(=O)[nH]c(=O)n2CCc1ccccc1 (stereo not given)	82.8	97.8	28.7	176.0*	51.0
Cc1ccc2nc(SCCCCOc3ccccc3)[nH]c2c1	80.4	104.5	88.7	101.5	95.5
CCN(CC)C(=O)CSc1nc2ncc(Cl)cc2[nH]1	90.2	101.4	98.5	100.4	95.5
CC1C(=O)Nc2ccccc2N1C(=O)c1ccc(Cl)c(Cl)c1 (stereo not given)	102.7	94.0	106.2	109.3	109.7
Cc1ccc(OCC(=O)N(Cc2ccccc2)c2c(N)n(Cc3ccccc3)c(=O)[nH]c2=O)c(C)c1	102.4	112.0	106.1	104.4	100.3
CCCN(C(=O)c1ccco1)c1nnc(-c2cccc(C)c2)s1	98.0	100.7	98.5	101.4	101.2
N#CC1=C(N)OC2=C(CC/C2=C\c2ccccc2)C1c1ccccc1 (stereo not given)	?	107.1	18.6	188.2*[may fluoresce violet]	94.5
CC1(C)CC(n2c(=S)[nH]c3ccccc3c2=O)CCO1 (stereo not given)	?	97.5	28.9	266.9*[may fluoresce violet]	.
O=C(C1CC1)N1CCc2cc(S(=O)(=O)NCC3COc4ccccc4O3)ccc21 (stereo not given)	?	74.5	?	302.9*[may fluoresce violet]	22.9*[may fluoresce violet]
COC(=O)Nc1nnc(-c2ccccc2OC)s1	88.7	103.7	95.5	94.5	96.8
CC(C)c1ccc(Nc2cnn(C34CC5CC(CC(CC(=O)O)(C5)C3)C4)c(=O)c2Cl)cc1	110.1	108.3	109.3	114.0	100.3
CNC(=O)/C(C#N)=C/c1c(N2CCCCCC2)nc2ccccn2c1=O	80.0	93.3	20.6	215.6*	77.1
Cc1cccc(C)c1NC(=O)N1CCCCCCC1	99.5	94.9	88.4	95.4	87.5
CCOC(=O)c1ccc(NC(=O)CSc2nc3ncccc3[nH]2)cc1	100.0	91.7	97.0	103.5	101.7
CCOc1cc(C(=S)N2CCCCC2)ccc1OS(=O)(=O)c1ccc(Br)cc1	104.1	96.4	98.0	93.0	101.8
